D3 antag: blocks the human D3 dopamine receptor. AID 652054. P35462. D3R cells, DiscoveRx beta-arrestin luminescence, antagonist mode; stronger effect = lower value. hit rate 2.5% among 360,000. max response, negative = inhibition, %; in the data active = max response below about -50%; inconclusive = no clear call, values can overlap the other calls; note: % is set by controls: 0 for no effect and ±100 for the full control effect
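Cells expressing the human receptor were seeded at 1500 cells/well, incubated overnight at 37 degrees C in 5% CO2, then exposed to library compounds with dopamine controls for 90 minutes at 37 degrees C before luminescent detection.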
TDP1 cell CPT: DT40-hTDP1 cell growth loss with CPT; chicken DT40 Tdp1-/-;hTDP1 cells + 20 nM CPT, ATP luminescence, 48 h; Potency, µM (doses to about 46.2 µM), for the others: at the top dose activity change, negative = growth inhibition, actives largely listed as inhibitors; hit rate 12% among 420,000; AID 686979; note: potency is the fitted concentration of half-maximal effect; % is set by controls: 0 for no effect and ±100 for the full control effect; nearly all actives have a fitted effect of over 55% in size
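Cell growth measured by CellTiter-Glo luminescence after a minimum 48 h, 37 C compound exposure with 20 nM CPT in Tdp1-knockout DT40 cells stably expressing hTDP1, seeded 400/well; qHTS titration format.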
ClpP mod: qHTS Assay for Activators of ClpP; ATP-dependent Clp protease proteolytic subunit (Bacillus subtilis (strain 168)), P80244; purified B. subtilis ClpP, FRET peptide cleavage, 20 min; Potency, µM (titrated, usually from 57.5 µM), for inactives: at the highest dose activity change, negative = active; hit rate 1.9% among 340,000; active = well fitted falling curve with a large enough effect; inconclusive = small, poorly fitted or top-dose-only effect; inactive = no such curve, though single readings can be large or run the other way; note: potency is the fitted concentration of half-maximal effect; the source files actives as falling curves though it sought activators and does not explain the sign; nearly all actives have a fitted effect of over 65% in size
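Purified B. subtilis ClpP, 10 microg/mL final in Tris/HCl pH8 with KCl, BSA, glycerol and Tween-20, cleaved an Abz/nitrotyrosine-quenched decapeptide. Fluorescence (ex 320, em 430) was read at 0 and 20 min at room temperature. Delta was normalized to 5.8 microM ADEP and DMSO/no-enzyme controls.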
IL1B secr inh: inhibitors of inflammasome signaling (IL-1 beta secretion); hit rate 4.7% among 360,000; THP-1 LPS/ATP IL-1B secretion, AlphaLISA, 16 h; stronger effect = lower value; activity change, % at 57.5 µM; in the data active = activity change below about -50%; inconclusive = mostly about -30% to -49%; note: % is set by controls: 0 for no effect and ±100 for the full control effect
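THP-1 cells pretreated 1 hr with compounds (up to 57.5 uM final), then stimulated with LPS (250 ng/mL final) plus ATP (1.25 mM final); secreted IL-1B measured by AlphaLISA after 16 hr, decreased signal indicating inhibition.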
D3 ag: agonists of human D3 dopamine receptor. P35462. D3R DiscoveRx beta-arrestin cells, luminescence, 90 min. max activation, %. hit rate 0.58% among 410,000. AID 652048; in the data active = max activation above about 30%; note: 0% is about no effect
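Agonist-mode cell screen: cells plated at 1500/well and incubated overnight at 37 °C, then exposed to library compounds for 90 min at 37 °C. Detection reagent was added for 30–60 min at room temperature, and luminescence was read.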
DT40 TDP1 no CPT: qHTS for Inhibitors of human tyrosyl-DNA phosphodiesterase 1 (TDP1): qHTS in cells in absence of CPT | Potency, µM (titrated, usually from 46.2 µM), inactives show at the top dose activity change, negative = growth inhibition, most hits filed as inhibitors | hit rate 15% among 420,000 | DT40 Tdp1-/- hTDP1 cells, no CPT, ATP luminescence, 48 h; note: potency is the fitted concentration of half-maximal effect; % is set by controls: 0 for no effect and ±100 for the full control effect; nearly all actives have a fitted effect of over 55% in size
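No-CPT arm: Tdp1-/-;hTDP1 DT40 cells (400/well) plus compounds, incubated ≥48 hr at 37 °C. Readout CellTiter-Glo luminescence.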
The depositor's hits bear a star; ? = inconclusive; · = no result shown; ! = not active in a repeat. This is a sample that favours compounds with a hit; in the whole collection about 21% have one here. Unless noted, calls come from the whole dose curve; as a rule, active = well fitted inhibition curve with a large enough effect; inconclusive = small, poorly fitted or top-dose-only effect; inactive = flat fitted curve, though single readings scatter.

SMILES	D3 antag	TDP1 cell CPT	ClpP mod	IL1B secr inh	D3 ag	DT40 TDP1 no CPT
COc1ccc(NC(=O)c2c(C)oc3ccc(O)c(CN4CCC(C)CC4)c23)cc1	·	10µM*	-3%	·	-11	15µM*
CC1CCC(NC(=O)C2CC(=O)N(c3ccc(Cl)cc3)C2)CC1 (centres undefined)	-9	-12%	1%	26	-2	12%
C[C@H](CO)N1C[C@H](C)[C@@H](CN(C)C(=O)Nc2ccc(C(F)(F)F)cc2)Oc2ccc(NC(=O)Nc3ccc(C(F)(F)F)cc3)cc2C1=O	0	?	-3%	?	2	?
O=C(CSC1=NS(=O)(=O)c2ccccc21)Nc1ccccc1	6	1.8µM*	-1%	-16	2	2.6µM*
COc1ccc(C(=O)NC(=S)NNC(=O)c2ccc3ccccc3n2)cc1	3	?	·	48	18	18µM*
O=c1c2cc(Cl)ccc2[nH]c(=S)n1Cc1ccccn1	-16	18µM*	3%	23	-12	?
Clc1ccc(Nc2ccccc2)nn1	-23	-7%	·	-10	-9	3%
C=CCc1c(C)nc(SC)nc1Nc1ccc(C(C)=O)cc1	-11	16µM*	-16%	-23	6	21µM*
CCOc1ccc(NC(=O)CSc2ncc3c(n2)-c2ccccc2N(C)S3(=O)=O)cc1	·	0%	4%	·	0	6%
C[C@H]1COC(=O)[C@@H](Cc2ccc(F)cc2)C/C=C\C[C@@H](CC(=O)NCCO)C(=O)N1	0	-19%	0%	27	1	-2%
Cc1ccc2cc(C(c3nnnn3C3CCCC3)N(Cc3ccco3)Cc3cccs3)c(=O)[nH]c2c1 (centres undefined)	11	23µM*	?	0	1	?
O=C(c1ccccc1)c1ccc(O)c(O)c1O	19	4%	1%	-7	19	?
Cc1ccc(N2CCN(C(=O)C3CCN(c4ncnc5c4nc4n5CCCCC4)CC3)CC2)c(C)c1	·	21µM*	-3%	·	10	?
CCCCOc1ncnc2c1[nH]c1ccc(F)cc12	23	9.2µM*	16µM*	?	21	8.2µM*
O=Cc1cc(-c2ccccc2)[nH]c1-c1ccccc1	-10	22%	·	-18	3	14%
Cc1ccc(-n2c(=O)c3c(c4cc(C)ccc4n3C)n(CC(=O)NCC3CCCO3)c2=O)cc1 (centres undefined)	-16	?	4%	11	3	?
CCc1ccc(NC(=O)c2cc(=O)c3ccc(C)c(C)c3o2)cc1	·	4.1µM*	1%	·	-18	3.3µM*
COc1ccccc1C(=O)NCCC(=O)N(C)Cc1ccc(C)o1	-2	-7%	-1%	1	3	16%
COC(=O)CSc1ccccc1C(=O)OC	23	0%	70%	0	0	-9%
CCCNC(=O)CCCCn1c(=S)[nH]c2c([nH]c3ccc(OC)cc32)c1=O	-5	5.8µM*	-14%	6	-4	5.8µM*
CCOC(=O)C1=C(CNCc2ccccc2Cl)NC(=O)NC1c1ccc2c(c1)OCO2 (centres undefined)	6	?	1%	-18	3	?
O=C(Nc1cccc(-c2cccc(Cl)c2)c1)C1CCN(Cc2ccccn2)CC1	-13	?	1%	-74*	-19	26µM*
CCc1ccccc1NS(=O)(=O)c1cc(Br)cc2c1N(C(=O)C1CC1)CC2	·	16µM*	-2%	·	10	18µM*
CCN(c1cccc(C)c1)S(=O)(=O)c1ccc2c(c1)CCCN2C(C)=O	-18	-28%	·	-19	-15	?
CCc1ccc(C(CNC(=O)c2ccc3c(=O)n(-c4ccccc4F)c(=S)[nH]c3c2)N(C)C)cc1 (centres undefined)	-17	?	·	-82*	-9	23µM*
SMILES	D3 antag	TDP1 cell CPT	ClpP mod	IL1B secr inh	D3 ag	DT40 TDP1 no CPT
CNC(=S)N/N=C/c1cc(Br)c(OCc2ccncc2)c(OC)c1	7	?	1%	-2	0	?
O=C(c1ccc2c(c1)N(Cc1ccc(F)cc1)C(=O)c1ccccc1S2=O)N1CCOCC1 (centres undefined)	·	-10%	-1%	·	2	3%
C[C@H](CO)N1C[C@H](C)[C@@H](CN(C)C(=O)Nc2ccc3c(c2)OCO3)Oc2c(NC(=O)Nc3ccccc3)cccc2C1=O	28	?	-2%	-17	14	?
CCN1CCN(CC(=O)N2N=CCC2c2ccccc2)CC1 (centres undefined)	-51*	-3%	·	3	-9	?
S=c1nc2ccccc2c2nc(-c3ccccc3Cl)[nH]n12	-15	3.3µM*	0%	36	-2	3.7µM*
CCOC(=O)COc1ccccc1/C=C\[N+](=O)[O-]	-103*	2.6µM*	2%	-100*	-12	1.6µM*
Nc1cccc(Oc2ccc3c(c2)C(=O)NC3=O)c1	-5	22%	·	15	2	-1%
FC(F)(F)c1nnc(-c2ccccc2)nc1N1CCOCC1	-3	-2%	0%	4	13	-10%
CC(C)C[C@@H](CN)NC(=O)c1nc[nH]c1C(=O)N[C@@H](Cc1c[nH]c2ccccc12)C(=O)CNC[C@H](C)NC(=O)c1nc[nH]c1C(=O)N[C@@H](CC(=O)O)C(=O)O	-53*	-2%	-2%	32	-31	-10%
COc1ccc(Cc2c(O)nc(SCC(=O)NC(C)(C)C)[nH]c2=O)cc1	19	-28%	0%	8	2	-22%
COc1cc(CN2CC(=O)N(c3ccc(C)c(Cl)c3)C2=S)cc(OC)c1OC	34	?	·	-13	11	21µM*
CC(C)CCn1c(=O)c2ccccc2n2c(CCl)nnc12	-17	?	9%	·	6	23µM*
CC(CN(C)C)C(C)(O)Cc1ccc(Cl)cc1 (centres undefined)	·	-25%	·	·	-16	-10%
Cc1cccc(C)c1NC(=O)N1CCC(c2nc3ccccc3o2)CC1	-75*	-12%	-2%	-20	1	-9%
Cc1ccccc1C(=O)c1c[nH]c(C(=O)N2CCN(c3ccccc3F)CC2)c1	-2	18µM*	·	-66*	-4	15µM*
Cn1c(=O)c2c(nc(OC3CCCCCC3)n2C)n(C)c1=O	-20	?	2%	-8	7	?
CC(=O)Nc1ccccc1-c1nc2ccccc2n(CC(=O)c2ccc(C)c(C)c2)c1=O	·	21µM*	-1%	·	-20	?
NC1=NC[C@H](c2ccccc2)N1CCCCC1CCCCC1	-4	5.2µM*	1%	-83*	-19	7.3µM*
CCN1CCN(CCCN(Cc2ccco2)C(=S)Nc2ccc(Cl)cc2)CC1	-9	-6%	·	-28	-11	-14%
COc1ccc(-n2ncc3c(=O)n(CC(=O)N4CCCc5ccccc54)cnc32)cc1	25	?	-13%	-7	10	23µM*
C=CCn1c(SCC(=O)Nc2ccc(N3CCOCC3)cc2)nnc1-c1ccncc1	-6	2%	·	-4	-4	5%
Cc1ccc(S(=O)(=O)c2nc(-c3cccs3)oc2SC(C)c2ccccc2)cc1 (centres undefined)	·	?	-10%	·	1	?

Compound activity from PubChem BioAssay.
